Many of the other results were omitted from the sample, so hits are more common in it than they were.
RECQ1 helicase: RECQ1 (human) helicase inhibition. P46063. RECQ1 DNA unwinding, red fluorescence kinetic read. Potency, µM (highest dose often 57.3 µM), for the others: top-dose activity, negative = inhibition, most hits filed as inhibitors. hit rate 0.54% among 240,000. AID 2549;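 further: plate controls were vehicle for no effect and no enzyme for full effect; nearly all actives have a fitted effect of over 30% in size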
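RECQ1T1 50 nM; forked duplex (20 bp + 30-nt ss tails) 200 nM, ATP 2 mM final; pH 8.0, 2 mM MgCl2, 2.5 ug/ml poly(dI-dC); 15 min compound preincubation; discontinuous kinetic read over 2 h at RT.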
BLM inh: blocks DNA unwinding by human BLM helicase; hit rate 0.2% among 350,000; recombinant BLM DNA unwinding, fluorescence dequenching; Potency, µM (highest dose often 56.1 µM), for the others: at the highest dose activity change, negative = inhibition, hits mostly inhibitors; P54132; AID 2528;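 further: plate controls were vehicle for no effect and no enzyme for full effect; nearly all actives have a fitted effect of over 35% in size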
GCN5L2 inh: GCN5L2 (KAT2A) acetyltransferase inhibition; Potency, µM (highest dose often 58.9 µM), without a hit: at the highest dose activity change, negative = inhibition, usual class: inhibitors; GCN5L2 HAT assay, ThioGlo1 CoA-SH fluorescence; Q92830; hit rate 0.21% among 390,000
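Compounds, pin-transferred from DMSO stocks, meet 20nM GCN5L2 for 15 min before the reaction begins with H3(1-25) peptide (75uM) and acetyl-CoA (70uM). Thiol-reactive ThioGlo1 reports CoA release over 20 min at room temperature.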
JMJD2E inh: JMJD2E (human) inhibition | hit rate 1.6% among 230,000 | B2RXH2 | Potency, µM (highest dose often 57.1 µM), without a hit: top-dose activity change, negative = inhibition, actives largely listed as inhibitors | JMJD2E catalytic domain, FDH-coupled NADH fluorescence (FDH is formaldehyde dehydrogenase) | AID 2147; active means well fitted inhibition curve with a large enough effect, not every such curve was filed as active; inconclusive means small, poorly fitted or top-dose-only effect, or another doubt; inactive means no such curve, though single readings can be large or run the other way;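 further: 0% = wells with enzyme and -100% = buffer wells without enzyme; nearly all actives have a fitted effect of over 50% in size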
Target sequence (B2RXH2 1-337 limits assumed): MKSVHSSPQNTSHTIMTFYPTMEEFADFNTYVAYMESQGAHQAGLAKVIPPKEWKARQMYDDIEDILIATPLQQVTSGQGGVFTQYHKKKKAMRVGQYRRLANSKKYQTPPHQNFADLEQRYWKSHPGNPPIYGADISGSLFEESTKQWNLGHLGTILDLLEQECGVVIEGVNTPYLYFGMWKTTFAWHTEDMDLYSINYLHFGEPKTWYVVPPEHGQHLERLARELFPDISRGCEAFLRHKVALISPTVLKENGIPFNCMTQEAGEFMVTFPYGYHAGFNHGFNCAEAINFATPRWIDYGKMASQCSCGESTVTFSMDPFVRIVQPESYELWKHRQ
L3MBTL1 block: L3MBTL1 (human) inhibition | Q9Y468 | AlphaScreen L3MBTL1–H3K9me1 peptide binding | Potency, µM (doses to about 57.1 µM), without a hit: at the highest dose activity, negative = inhibition, usual class: inhibitors | hit rate 0.66% among 230,000; further: nearly all actives have a fitted effect of over 60% in size
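L3MBTL1 (50 nM) pre-complexed 30 min with biotinylated H3(1-15)K9me1 peptide (75 nM), then compounds added for 30 min at room temperature; AlphaScreen streptavidin donor/nickel chelate acceptor beads (10 ug/mL final) read after 30 min dark incubation.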
APE1 inh-1: inhibitors of human APE1 endonuclease. recombinant APE1, TAMRA/BHQ-2 abasic DNA cleavage fluorescence. Potency, µM (doses to about 65.8 µM), inactives show at the highest dose activity change, negative = inhibition, most hits filed as inhibitors. hit rate 0.35% among 350,000;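 further: plate controls were vehicle for no effect and reference inhibitor for full effect; nearly all actives have a fitted effect of over 55% in size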
Target sequence (P27695 whole entry, looked up): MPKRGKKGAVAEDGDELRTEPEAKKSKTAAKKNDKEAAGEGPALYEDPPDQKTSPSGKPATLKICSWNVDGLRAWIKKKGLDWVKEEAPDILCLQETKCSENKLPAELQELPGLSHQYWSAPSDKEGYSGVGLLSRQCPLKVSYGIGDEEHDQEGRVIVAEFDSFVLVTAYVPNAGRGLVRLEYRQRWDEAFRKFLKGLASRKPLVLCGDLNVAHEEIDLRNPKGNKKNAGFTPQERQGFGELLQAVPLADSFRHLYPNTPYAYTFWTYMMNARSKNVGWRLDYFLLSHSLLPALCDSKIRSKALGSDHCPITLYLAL
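Incision of a quenched TAMRA/BHQ-2 THF abasic-site duplex (50 nM) by 0.75 nM APE1, after 15 min compound preincubation, measured as fluorescence increase over three 60 s reads. Values normalized to buffer, DMSO and NSC13755 control wells.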
APE1 dye cs: displaces fluorescent dye from DNA, flagging APE1 artifacts; shares compounds with APE1 inh-1; DNA fluorescent dye displacement counterscreen, fluorescence; Potency, µM (doses to about 28.5 µM), inactives show at the top dose activity change, negative = inhibition, usual class: inhibitors; hit rate 7% among 480;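 further: loss of thiazole orange fluorescence as the dye is displaced from duplex DNA; 0% = ThO with dsDNA and no compound and -100% = ThO without dsDNA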
Endo IV inh: Endo IV (E. coli) inhibition counter-screen; shares compounds with APE1 inh-1; E. coli Endo IV, fluorogenic AP-site DNA cleavage; Potency, µM (highest dose often 27.1 µM), for the others: at the top dose activity change, negative = inhibition, actives largely listed as inhibitors; hit rate 4% among 560;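 further: plate controls were uninhibited enzyme wells for no effect and no enzyme buffer wells for full effect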
APE1 inh-2: confirmation of inhibitors of human APE1 endonuclease. shares compounds with APE1 inh-1. purified APE1, fluorogenic abasic-site DNA cleavage. Potency, µM (titrated, usually from 57.1 µM), for inactives: at the top dose activity change, negative = inhibition, most hits filed as inhibitors. hit rate 44% among 750. AID 2572; further: nearly all actives have a fitted effect of over 30% in size
APE1 FP inh: displaces DNA from human APE1 in FP assay; hit rate 7% among 480; shares compounds with APE1 inh-1; Potency, µM (titrated, usually from 28.5 µM), inactives show at the highest dose activity, negative = inhibition, usual class: inhibitors; APE1 binding to TAMRA-labelled double-stranded DNA, fluorescence polarization displacement; AID 2573
* hit, by the source's call; i = inactive; u = inconclusive; x = not tested or not shown; [ ] = remark or other dose. Unless noted, the call rests on the fitted dose curve; in most records, active means well fitted curve in the direction sought with a large enough effect; inconclusive means small, poorly fitted or top-dose-only effect, or another doubt; inactive means no such curve, though single readings can be large; an effect the other way counts as inactive or inconclusive. Unless noted, on the % scale 0 is the no-effect control and ±100 the full control effect; potency means the concentration at half of the fitted maximal effect.

SMILES	RECQ1 helicase	BLM inh	GCN5L2 inh	JMJD2E inh	L3MBTL1 block	APE1 inh-1	APE1 dye cs	Endo IV inh	APE1 inh-2	APE1 FP inh
O=C1c2cccc3c(Cl)ccc(c23)C(=O)N1O	-5%	-1%	-1%	2%	-3%	u	-5%	-2%	-18%[24.4 µM]	-102%
CCNc1ccc2noc3c2c1C(=O)c1ccccc1-3	3.5µM*	25µM*	-8%	-7%	u	3.2µM*	i	13µM*	14µM*	0.79µM*
CCn1c(SCC(=O)NCc2ccco2)nnc1-c1cccs1	-5%	-20%	-16%	u	0%[11.4 µM]	35µM*	u	-2%	u	-14%
c1ccc(-c2ccc(OCCN3CCCC3)cc2)cc1	-17%	-10%	-1%	x	x	11%	x	x	x	x
CC(=O)c1ccc(N(CC(=O)NC2CCCCC2)C(=O)CNC(=O)c2ccco2)cc1	x	-5%	-2%	x	x	-9%	x	x	x	x
CCOC(=O)CC(=O)CSc1nc(CC)c(C)cc1C#N	8%	1%	2%	i	-8%	7%	x	x	-28%	x
Cc1ccc2onc(CC(=O)N3CCN(c4cc(Cl)ccc4C)CC3)c2c1	x	-6%	1%	x	x	x	x	x	x	x
COc1ccc2[nH]c(=O)c(CN(Cc3nnnn3Cc3ccco3)C3CCCCC3)cc2c1	u	u	-20%	u	u	u	x	x	x	x
CCc1nnc(NC(=O)CSCc2cc(=O)c3ccc(C)cc3[nH]2)s1	x	0%	-1%	x	x	x	x	x	x	x
O=C(/C=N/O)NCCCCNC(=O)/C=N/O	i[11.5 µM]	5%[12.4 µM]	x	x	x	u	x	x	x	x
O=C1c2ccccc2C(=O)c2c1ccc(O)c2O	u	-18%	u	14µM*	x	u	u	91%[57.1 µM]	u	-5%[57.1 µM]
O=Cc1ccc2oc3nc4n(c(=O)c3c(=O)c2c1)CCCS4	13µM*	28µM*	u	-24%	x	u	x	x	32µM*	x
CCN(CC)c1ccc(C(=C2C=CC(=[N+](CC)Cc3cccc(S(=O)(=O)[O-])c3)C=C2)c2ccc(N(CC)Cc3cccc(S(=O)(=O)O)c3)cc2)cc1	4µM*	25µM*	10µM*	x	x	u	u	28µM*	22µM*	25µM*
CCC(C)C(=O)Nc1ccc(OC)cc1[N+](=O)[O-] (centres undefined)	-5%	-4%	-1%	4%	-1%	1%	x	x	x	x
CC1=CCc2c(cc3oc(C)cc(=O)c3c2O)OC1	i	1%	-3%	u	x	1%	x	x	x	x
O=c1cc(N2CCNCC2)oc2c(-c3ccccc3)cccc12	-5%	-4%	10%	x	x	-3%	x	x	x	x
C=Cc1c(C)c2cc3nc(cc4[nH]c(cc5nc(cc1[nH]2)C(C)=C5CCC(=O)OC)c(CCC(=O)O)c4C)[C@@]1(C)C3=CC=C(C(=O)OC)[C@H]1C(=O)OC	x	x	x	x	x	0%[21 µM]	x	x	x	x
Cc1ccc(C(=O)OCC(=O)c2ccc(CC(=O)N3CCOCC3)s2)cc1C	x	x	-19%	x	u	-16%	x	x	x	x
Cc1cc(C)n(CCC(=O)N/N=C/c2ccccc2O)n1	1%	-8%	-7%	-8%	-4%	u	x	x	x	x
O=C(O)C1C2C=CC(C2)C1C(=O)NCc1cccs1 (centres undefined)	i	-3%	0%	1%	-1%	u	x	x	u	x
O=C1c2ccccc2C(=O)c2c([N+](=O)[O-])ccc(O)c21	4%	-9%	-2%	-20%	-21%	28µM*	u	-4%	14µM*	-19%
C[C@@H](CO)[C@H](/C=C/c1ccccc1)CCO[Si](c1ccccc1)(c1ccccc1)C(C)(C)C	i	-18%	x	x	x	4%	x	x	x	x
O=C(OC1Cc2c(O)cc(O)cc2OC1c1cc(O)c(O)c(O)c1-c1c(C2Oc3cc(O)cc(O)c3CC2O)cc(O)c(O)c1O)c1cc(O)c(O)c(O)c1 (centres undefined)	2.5µM*	6.3µM*	16µM*	8.9µM*	x	0.1µM*	x	-20%[57.1 µM]	0.18µM*	x
CC(=O)Oc1cc(-c2coc3cc(OC(C)=O)c(OC(C)=O)c(OC(C)=O)c3c2=O)cc(OC(C)=O)c1OC(C)=O	1µM*	11µM*	-3%	3.2µM*	x	0.32µM*	x	21%[57.1 µM]	1.1µM*	x
O=[N+]([O-])c1ccc(/C([O-])=C(/C(=S)NCc2ccco2)[n+]2ccccc2)cc1	-8%	0%	-17%	14µM*	u	8.9µM*	1%	4%	u	u
Cc1ccccc1N1C(=O)CC(Sc2nnc(-c3ccccc3)o2)C1=O (centres undefined)	i	-4%	-24%	-3%	2%	-9%	x	x	x	x
CC(=O)c1nn(-c2cccc(Br)c2)cc1C(=O)c1ccccc1	i	-3%	-2%	4%	0%	u	-7%	7%	-7%[24.4 µM]	4%
C=C(C)C(=O)OCCCCCCOc1ccc(C(=O)O)cc1	-4%	-16%	1%	-10%	-6%	-3%	x	x	u	x
C=CC1=C(C(=O)O)N2C(=O)[C@@H](NC(=O)/C(=N\OCC(=O)O)c3csc(N)n3)[C@@H]2SC1	-2%[25.9 µM]	-3%[21.4 µM]	0%[21.4 µM]	-7%[25.5 µM]	x	x	-4%	25%	13µM*	2%
O=C(O)c1cccc(-c2nc(-c3ccccc3C(F)(F)F)no2)c1	x	x	x	x	x	7%	x	x	x	x

Bioassay records: PubChem BioAssay, National Center for Advancing Translational Sciences (NCATS)
